Test [1] deals with Estrogen receptor (Homo sapiens) (UniProt P03372). In words: OT_ERa_GFPERaERE_0480: Odyssey Thera (OT) 8-hour HeLa Transcription Induction Assay for Estrogen Receptor (AID 2283381). A digest of the protocol:
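GFP-ERE reporter, HeLa, 8 h exposure. Readout: fluorescence microscopy, high-content image analysis. Fit direction positive vs DMSO negative control.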

Test [2] shares this target. In words: OT_ERa_GFPERaERE_0120: Odyssey Thera (OT) 2-hour HeLa Transcription Induction Assay for Estrogen Receptor (AID 2283382; active = hit-call score of the fitted dose curve at least 0.9, where 1 is the maximum). A digest of the protocol: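 Fluorescence microscopy read-out: inducible fluorescent protein reporter in HeLa cells, imaged 2 h post-dose. Signal increase over DMSO negative control fitted as single primary endpoint via high content image analysis.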

In test [3] the target is Bile acid receptor (Homo sapiens) (UniProt Q96RI1). In words: OT_FXR_FXRSRC1_0480: Odyssey Thera (OT) 8-hour HEK293T Protein-Complementation Assay for Farnesoid X receptor/SRC-1 Co-activator (AID 2283383; active = hit-call score of the fitted dose curve at least 0.9, where 1 is the maximum). A digest of the protocol:
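Fluorescence intensity read-out, 8 h post-dose, HEK293T protein-fragment complementation; FXR bait and SRC-1 prey each linked to reporter fragments. Activity scored as signal increase over DMSO negative control.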

The target in test [4] is Peroxisome proliferator-activated receptor gamma (Homo sapiens) (UniProt P37231). The experiment in a line: OT_PPARg_PPARgSRC1_0480: Odyssey Thera (OT) 8-hour Protein-Complementation Assay for Peroxisome Proliferator-activated Receptor Gamma / SRC-1 Co-activator (AID 2283387; active = hit-call score of the fitted dose curve at least 0.9, where 1 is the maximum). A digest of the protocol: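 HEK293T transiently transfected with PPARg and SRC-1 fused to Venus YFP fragments, compounds 8 h at 37C. Fixed, Draq5-stained cells imaged; nuclear/cytoplasmic 488 nm fluorescence ratio over at least 350 cells per image; gain fitted versus DMSO.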

Test [5] has the same target. The experiment in a line: OT_PPARg_PPARgSRC1_1440: Odyssey Thera (OT) 24-hour Protein-Complementation Assay for Peroxisome Proliferator-activated Receptor Gamma/ SRC-1 Co-activator (AID 2283388; active = hit-call score of the fitted dose curve at least 0.9, where 1 is the maximum). The method in brief: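 HEK293T transiently transfected with PPARg/SRC-1 split-Venus YFP fusions 48 h before dosing, then treated 24 h at 37C. Fixed cells imaged; nuclear/cytoplasmic 488 nm fluorescence ratio, gain of signal versus DMSO.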

The nature of test [6]: CEETOX_H295R_OHPREG: CeeTox H295R High-throughput Steroidogenesis Assay for OH-Pregnenolone (OHPREG) (AID 2283434). The settings on record: actives raise or lower the signal. A digest of the protocol:
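Readout: HPLC-MS/MS of 17alpha-hydroxypregnenolone in medium after 48 h chemical exposure of H295R cells pretreated with forskolin. Values fitted bidirectionally relative to DMSO; chemicals reducing viability to 20–70% were retested after 10-fold dilution.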

The nature of test [7]: CEETOX_H295R_OHPROG: CeeTox H295R High-throughput Steroidogenesis Assay for OH-Progesterone (OHPROG) (AID 2283435). The settings on record: actives raise or lower the signal. The method in brief: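 HPLC-MS/MS quantification of 17alpha-hydroxyprogesterone secreted by H295R cells after 48 h chemical exposure, following 48 h 10 uM forskolin prestimulation. Gain or loss of signal fitted relative to DMSO. Viability checked by MTT in the same wells.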

Test [8] is described as follows: CEETOX_H295R_ESTRADIOL: CeeTox H295R High-throughput Steroidogenesis Assay for Estradiol (AID 2283440).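 Also: estradiol secreted into medium quantified by LC-MS/MS after dansyl derivatisation.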 The settings on record: actives raise or lower the signal. A digest of the protocol: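 H295R cells pre-stimulated 48 h with 10 uM forskolin, then exposed 48 h to chemical in 0.1% DMSO. Medium estradiol quantified by MTBE extraction, dansyl derivatisation and HPLC-MS/MS; bidirectional fit versus DMSO; MTT viability required >/=70%.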

The nature of test [9]: CEETOX_H295R_ESTRONE: CeeTox H295R High-throughput Steroidogenesis Assay for Estrone (AID 2283441).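 Also: estrone secreted into medium measured by LC-MS/MS after dansyl derivatization.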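 As to AC50: human adrenal H295R cells prestimulated with forskolin for two days.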 The settings on record: actives raise or lower the signal. The method in brief: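 Forskolin-stimulated H295R cells are treated 48 h with chemical, and estrone in the medium is measured by LC-MS/MS. Activity is fitted in both directions relative to DMSO controls, with chemicals diluted until MTT viability reaches at least 70%.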

Test [10] in a line: CEETOX_H295R_PROG: CeeTox H295R High-throughput Steroidogenesis Assay for Progesterone (PROG) (AID 2283442). The settings on record: actives raise or lower the signal. The method in brief: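 H295R adrenal cells prestimulated 48 h with 10 uM forskolin, then exposed 48 h to test chemical in 0.1% DMSO. Progesterone in medium quantified by HPLC-MS/MS after MTBE extraction; viability checked by MTT in same wells.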

Read-out in test [11]: Tumor necrosis factor receptor superfamily member 6 (Homo sapiens) (UniProt P25445)
The experiment in a line: LTEA_HepaRG_FAS: Life Technologies and Expression Analysis (LTEA) Assay for Fas cell surface death receptor (FAS) using HepaRG (AID 2283447). The settings on record: mRNA level, 48 h; actives raise or lower the signal. A digest of the protocol: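 Differentiated human HepaRG cells, pre-cultured 48 h, were exposed in duplicate for 48 h to 8-point half-log concentrations (top 100 uM, 0.5% DMSO) in serum-free induction medium; FAS mRNA measured by qRT-PCR, normalized to ACTB/GAPDH/POLR2A, bidirectional fit versus DMSO.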

Read-out in test [12]: Fatty acid synthase (Homo sapiens) (UniProt P49327)
In words: LTEA_HepaRG_FASN: Life Technologies and Expression Analysis (LTEA) Assay for Fatty Acid Synthase (FASN) using HepaRG (AID 2283448). The settings on record: mRNA level, 48 h; actives raise or lower the signal. A digest of the protocol:
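HepaRG, 48 h exposure, 8-pt half-log series top 100 uM, 0.5% DMSO vehicle, duplicates. Readout: FASN transcript by Fluidigm qRT-PCR; housekeeping-normalized; bidirectional curve fit vs DMSO baseline.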

Read-out in test [13]: Cyclin D2 (CCND2), CCND2 (gene 894)
The experiment in a line: LTEA_HepaRG_CCND2: Life Technologies and Expression Analysis (LTEA) Assay for Cyclin D2 (CCND2) using HepaRG (AID 2283449).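 Also: CCND2 transcript measured by TaqMan qRT-PCR and normalised to three housekeeping genes.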 The settings on record: mRNA level, 48 h; actives raise or lower the signal. A digest of the protocol: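 In this HepaRG study, an eight-point concentration series (max 100 uM, 0.5% DMSO) is applied for 48 h. CCND2 mRNA change is derived by qRT-PCR normalised to ACTB, GAPDH and POLR2A.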

Test [14] has as its target Bile acid receptor (Homo sapiens) (UniProt Q96RI1). The experiment in a line: OT_FXR_FXRSRC1_1440: Odyssey Thera (OT) 24-hour HEK293T Protein-Complementation Assay for Farnesoid X receptor/SRC-1 Co-activator (AID 2283384; active = hit-call score of the fitted dose curve at least 0.9, where 1 is the maximum). A digest of the protocol:
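Fluorescence readout, 24 h post-dose, HEK293T; FXR and SRC-1 fused to complementary reporter fragments, association reconstitutes signal. Positive-direction fit vs DMSO baseline.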

For test [15], the target named is Retinoic acid receptor RXR-alpha (Homo sapiens) (UniProt P19793). In words: OT_NURR1_NURR1RXRa_0480: Odyssey Thera (OT) 8-hour HEK293T Protein Complementation Assay for Nurr1/retinoid X receptor (RXR) (AID 2283385; active = hit-call score of the fitted dose curve at least 0.9, where 1 is the maximum). The method in brief:
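Read-out: fluorescence from protein-fragment complementation between Nurr1 and RXRα in human HEK293T cells, 8 h after dosing. DMSO served as negative control; increased signal counted as activity.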

The target is the same in test [16]. The experiment in a line: OT_NURR1_NURR1RXRa_1440: Odyssey Thera (OT) 24-hour HEK293T Protein Complementation Assay for Nurr1/retinoid X receptor (RXR) (AID 2283386; active = hit-call score of the fitted dose curve at least 0.9, where 1 is the maximum). The method in brief:
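Fluorescence PCA read-out; HEK293T; 24 h post-dose; bait/prey fused to reporter fragments; gain-of-signal fit vs DMSO negative control.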

Test [17] is described as follows: CEETOX_H295R_11DCORT: CeeTox H295R High-throughput Steroidogenesis Assay for 11-Deoxycortisol (11DCORT) (AID 2283432).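 As to AC50: 11-deoxycortisol secreted into the medium measured by LC-MS/MS.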 The settings on record: actives raise or lower the signal. The method in brief:
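H295R cells prestimulated 48 h with 10 uM forskolin, then exposed 48 h to chemical in 0.1% DMSO. 11-Deoxycortisol in medium quantified by HPLC-MS/MS after MTBE extraction; bidirectional fit versus DMSO. MTT viability read in same wells.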

A short description of test [18]: CEETOX_H295R_CORTISOL: CeeTox H295R High-throughput Steroidogenesis Assay for Cortisol (AID 2283438).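 Also: cortisol secreted into medium quantified by LC-MS/MS.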 The settings on record: actives raise or lower the signal. A digest of the protocol:
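Read-out: cortisol in culture medium by reverse-phase C18 HPLC with ESI-positive tandem MS, after MTBE liquid-liquid extraction. Cells: human adrenal H295R, forskolin-primed (10 uM, 48 h) before 48 h chemical exposure in 0.1% DMSO.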

The nature of test [19]: CEETOX_H295R_DOC: CeeTox H295R High-throughput Steroidogenesis Assay for DOC (AID 2283439). The settings on record: actives raise or lower the signal. The method in brief: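 Human adrenocortical H295R cells, passages up to 10, received 10 uM forskolin for 48 h before chemical addition. After another 48 h exposure in 0.1% DMSO, secreted DOC was measured by LC-MS/MS, with gain or loss fitted against DMSO controls.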

A short description of test [20]: CEETOX_H295R_ANDR: CeeTox H295R High-throughput Steroidogenesis Assay for Androstenedione (ANDR) (AID 2283436).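 Also: human H295R adrenal cells exposed for 48 h with androstenedione measured in medium.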 The settings on record: actives raise or lower the signal. The method in brief: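 Steroidogenesis in H295R adrenal cells after 48 h dosing; androstenedione quantified by LC-MS/MS, with DMSO as negative control and baseline for bidirectional curve fitting.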

Inconclusive results are not listed. The source made the active and inactive calls. The calls were made as follows, unless noted: active = hit-call score of the fitted dose curve at least 0.9, where 1 is the maximum; inactive = score below 0.9.

A word on the AC50: it is the midpoint of the concentration-response curve, whichever way the signal moves.

Retinoic acid receptor RXR-alpha (Homo sapiens), sequence (P19793 whole entry, looked up, the tested form may be a part): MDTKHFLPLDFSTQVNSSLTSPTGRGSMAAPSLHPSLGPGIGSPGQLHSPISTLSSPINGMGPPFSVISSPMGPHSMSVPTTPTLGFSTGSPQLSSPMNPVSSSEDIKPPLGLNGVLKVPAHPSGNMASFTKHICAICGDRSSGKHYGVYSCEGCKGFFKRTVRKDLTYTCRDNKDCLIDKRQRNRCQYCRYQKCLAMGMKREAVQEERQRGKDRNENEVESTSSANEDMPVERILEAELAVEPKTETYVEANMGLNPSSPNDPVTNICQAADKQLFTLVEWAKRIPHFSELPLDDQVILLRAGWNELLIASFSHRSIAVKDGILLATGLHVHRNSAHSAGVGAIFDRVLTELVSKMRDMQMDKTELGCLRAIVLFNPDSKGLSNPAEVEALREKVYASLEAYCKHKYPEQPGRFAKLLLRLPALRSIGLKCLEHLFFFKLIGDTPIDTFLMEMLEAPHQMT
Bile acid receptor (Homo sapiens), sequence (Q96RI1 whole entry, looked up, the tested form may be a part): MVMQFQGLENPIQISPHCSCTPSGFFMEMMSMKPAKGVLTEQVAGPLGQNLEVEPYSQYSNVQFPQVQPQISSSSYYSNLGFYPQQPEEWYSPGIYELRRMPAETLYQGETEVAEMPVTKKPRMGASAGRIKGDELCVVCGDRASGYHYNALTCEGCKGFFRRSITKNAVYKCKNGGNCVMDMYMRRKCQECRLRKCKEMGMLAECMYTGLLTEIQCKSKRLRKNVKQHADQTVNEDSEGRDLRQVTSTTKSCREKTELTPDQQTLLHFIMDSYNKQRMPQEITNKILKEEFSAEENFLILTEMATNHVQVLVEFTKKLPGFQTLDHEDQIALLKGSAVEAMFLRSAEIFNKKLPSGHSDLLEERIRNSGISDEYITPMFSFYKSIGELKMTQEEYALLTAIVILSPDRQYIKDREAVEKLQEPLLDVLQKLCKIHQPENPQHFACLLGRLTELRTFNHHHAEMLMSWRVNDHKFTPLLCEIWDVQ
Estrogen receptor (Homo sapiens), sequence (P03372 whole entry, looked up): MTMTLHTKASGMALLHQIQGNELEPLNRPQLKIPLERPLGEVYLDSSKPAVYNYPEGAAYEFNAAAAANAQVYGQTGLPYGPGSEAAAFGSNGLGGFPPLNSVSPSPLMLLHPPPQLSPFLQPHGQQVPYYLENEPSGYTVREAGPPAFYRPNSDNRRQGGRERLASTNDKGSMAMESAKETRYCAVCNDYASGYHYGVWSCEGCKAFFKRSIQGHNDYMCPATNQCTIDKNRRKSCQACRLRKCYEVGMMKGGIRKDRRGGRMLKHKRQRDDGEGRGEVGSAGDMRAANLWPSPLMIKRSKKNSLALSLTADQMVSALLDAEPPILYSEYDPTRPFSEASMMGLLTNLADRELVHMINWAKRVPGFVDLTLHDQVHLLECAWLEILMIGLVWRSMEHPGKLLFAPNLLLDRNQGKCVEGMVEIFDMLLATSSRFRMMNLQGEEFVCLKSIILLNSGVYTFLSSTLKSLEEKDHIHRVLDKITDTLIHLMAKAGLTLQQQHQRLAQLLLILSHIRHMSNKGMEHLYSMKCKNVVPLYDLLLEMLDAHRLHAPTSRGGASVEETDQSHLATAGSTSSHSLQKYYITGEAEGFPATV
Peroxisome proliferator-activated receptor gamma (Homo sapiens), sequence (P37231 whole entry, looked up, the tested form may be a part): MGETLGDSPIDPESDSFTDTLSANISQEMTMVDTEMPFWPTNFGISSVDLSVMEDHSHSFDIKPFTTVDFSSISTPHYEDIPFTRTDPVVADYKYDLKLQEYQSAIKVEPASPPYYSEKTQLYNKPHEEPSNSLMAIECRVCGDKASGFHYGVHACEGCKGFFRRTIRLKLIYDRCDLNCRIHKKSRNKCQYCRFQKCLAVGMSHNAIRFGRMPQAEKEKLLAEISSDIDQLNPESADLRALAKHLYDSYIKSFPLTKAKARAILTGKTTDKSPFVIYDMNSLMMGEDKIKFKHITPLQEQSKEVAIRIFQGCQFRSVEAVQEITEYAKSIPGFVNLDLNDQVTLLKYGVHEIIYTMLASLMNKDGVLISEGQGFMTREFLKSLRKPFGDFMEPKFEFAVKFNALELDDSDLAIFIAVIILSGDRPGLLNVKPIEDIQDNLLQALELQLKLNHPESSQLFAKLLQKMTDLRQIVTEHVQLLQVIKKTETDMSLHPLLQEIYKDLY
Fatty acid synthase (Homo sapiens), sequence (P49327 whole entry, looked up): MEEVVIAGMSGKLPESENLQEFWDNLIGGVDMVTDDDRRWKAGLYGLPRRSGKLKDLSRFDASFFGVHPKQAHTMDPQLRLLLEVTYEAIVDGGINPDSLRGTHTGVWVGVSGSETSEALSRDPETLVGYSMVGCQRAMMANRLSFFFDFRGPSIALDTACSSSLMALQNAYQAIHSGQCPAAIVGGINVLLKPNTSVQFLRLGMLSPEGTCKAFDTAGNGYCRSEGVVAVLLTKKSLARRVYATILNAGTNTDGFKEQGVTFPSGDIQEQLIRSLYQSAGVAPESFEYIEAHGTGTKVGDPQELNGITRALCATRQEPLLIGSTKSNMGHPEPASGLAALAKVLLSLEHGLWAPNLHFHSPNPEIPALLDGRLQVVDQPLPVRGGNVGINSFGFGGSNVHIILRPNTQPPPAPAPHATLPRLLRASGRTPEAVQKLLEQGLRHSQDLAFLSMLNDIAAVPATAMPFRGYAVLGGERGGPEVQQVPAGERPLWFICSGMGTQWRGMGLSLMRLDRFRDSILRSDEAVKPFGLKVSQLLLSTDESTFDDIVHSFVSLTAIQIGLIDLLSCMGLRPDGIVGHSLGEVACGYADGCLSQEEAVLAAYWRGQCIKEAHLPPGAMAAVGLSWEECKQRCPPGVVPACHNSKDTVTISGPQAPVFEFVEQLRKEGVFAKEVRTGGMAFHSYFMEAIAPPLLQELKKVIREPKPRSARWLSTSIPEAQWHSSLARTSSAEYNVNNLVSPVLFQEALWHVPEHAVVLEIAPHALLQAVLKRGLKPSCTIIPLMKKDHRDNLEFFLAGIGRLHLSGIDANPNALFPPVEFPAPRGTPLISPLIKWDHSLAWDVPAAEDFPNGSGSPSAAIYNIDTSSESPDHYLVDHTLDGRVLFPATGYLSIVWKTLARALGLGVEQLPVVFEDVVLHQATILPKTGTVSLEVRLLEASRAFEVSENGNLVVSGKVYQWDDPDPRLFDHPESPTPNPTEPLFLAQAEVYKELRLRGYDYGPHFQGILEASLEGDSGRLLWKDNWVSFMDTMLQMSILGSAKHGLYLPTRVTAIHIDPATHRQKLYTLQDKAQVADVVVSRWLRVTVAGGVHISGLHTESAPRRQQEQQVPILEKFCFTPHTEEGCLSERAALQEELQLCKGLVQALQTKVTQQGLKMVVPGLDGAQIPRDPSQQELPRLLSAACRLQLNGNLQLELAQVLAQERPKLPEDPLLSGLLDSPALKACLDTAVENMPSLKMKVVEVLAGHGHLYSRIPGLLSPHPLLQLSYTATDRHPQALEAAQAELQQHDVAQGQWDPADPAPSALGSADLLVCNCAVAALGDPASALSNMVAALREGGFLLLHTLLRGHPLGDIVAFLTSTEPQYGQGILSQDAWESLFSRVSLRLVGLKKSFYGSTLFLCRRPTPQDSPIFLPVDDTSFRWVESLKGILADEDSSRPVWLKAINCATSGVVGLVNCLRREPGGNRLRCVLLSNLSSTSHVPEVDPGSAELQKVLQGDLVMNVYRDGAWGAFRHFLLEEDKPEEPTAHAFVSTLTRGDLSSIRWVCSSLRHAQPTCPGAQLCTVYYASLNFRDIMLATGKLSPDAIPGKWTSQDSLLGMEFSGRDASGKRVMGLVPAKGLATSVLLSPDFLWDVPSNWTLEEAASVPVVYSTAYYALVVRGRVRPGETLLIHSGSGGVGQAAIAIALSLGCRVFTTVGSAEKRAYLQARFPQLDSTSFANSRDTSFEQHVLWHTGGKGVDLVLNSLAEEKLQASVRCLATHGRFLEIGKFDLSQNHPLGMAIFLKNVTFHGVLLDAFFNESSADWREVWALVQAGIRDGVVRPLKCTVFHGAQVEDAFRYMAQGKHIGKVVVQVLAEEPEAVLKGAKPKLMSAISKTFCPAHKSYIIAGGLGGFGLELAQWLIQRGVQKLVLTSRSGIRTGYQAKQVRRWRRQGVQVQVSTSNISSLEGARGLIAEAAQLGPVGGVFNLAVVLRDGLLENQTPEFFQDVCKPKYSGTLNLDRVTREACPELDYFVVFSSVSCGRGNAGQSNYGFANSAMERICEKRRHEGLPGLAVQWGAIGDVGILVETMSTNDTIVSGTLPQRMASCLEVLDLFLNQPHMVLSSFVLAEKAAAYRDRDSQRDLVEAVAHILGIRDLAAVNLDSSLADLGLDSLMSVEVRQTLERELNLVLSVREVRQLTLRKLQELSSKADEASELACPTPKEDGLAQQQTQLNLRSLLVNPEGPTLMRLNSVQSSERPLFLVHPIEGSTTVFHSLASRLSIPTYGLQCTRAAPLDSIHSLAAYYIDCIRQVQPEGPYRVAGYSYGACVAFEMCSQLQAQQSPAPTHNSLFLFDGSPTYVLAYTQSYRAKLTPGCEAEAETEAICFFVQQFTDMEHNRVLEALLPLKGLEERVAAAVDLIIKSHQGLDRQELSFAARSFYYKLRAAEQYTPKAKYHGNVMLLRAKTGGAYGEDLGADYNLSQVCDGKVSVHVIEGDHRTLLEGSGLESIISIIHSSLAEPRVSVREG

Consider `CNC(=O)Oc1cccc(N=CN(C)C)c1`, for which the outcome in [1], in [2], in [3], in test [4], in test [5] and in [6] was inactive. In addition, the call in [7], in test [8], in test [9], in test [11], in [12] and in [13] was inactive. Further, the AC50 in test [10] is 35.9 µM (active).

For the molecule `CCc1ccc(C(=O)NN(C(=O)c2cc(C)cc(C)c2)C(C)(C)C)cc1`, the molecule was called inactive in test [1], in [2], in [3], in test [15], in test [16] and in [4]. Besides, the outcome in [5], in test [17], in test [6], in test [7], in test [18] and in test [19] was inactive. The outcome in test [8], in test [9], in [10], in test [11], in [12] and in test [13] was inactive. The concentration at half-maximal activity (AC50) in test [14] was 10.6 µM (active).

Take `CC(C)OC(=O)Nc1cccc(Cl)c1`: the molecule was classed as inactive in [1], in test [2], in [14], in test [15], in test [4] and in test [5]. For the same molecule, the call in test [6], in test [7], in test [8], in test [10], in test [11] and in test [12] was inactive. The AC50 was 48.4 µM (active) in test [3] and 15.6 µM (active) in test [9].

In the case of `CCN(CC)C(=O)SCc1ccc(Cl)cc1`, the call in [1], in test [2], in test [14], in test [15], in test [4] and in test [5] was inactive. Further, the molecule was classed as inactive in test [7], in test [18], in test [10], in test [11] and in test [12]. Besides, the AC50 in test [3] was 40 µM (active); in test [17], 24.6 µM (active); in test [6], 19.3 µM (active); in [19] it was 22.6 µM (active).

`C#CCN1C(=O)COc2cc(F)c(N3C(=O)C4=C(CCCC4)C3=O)cc21`: the molecule was called inactive in test [1], in test [2], in test [15], in test [16], in test [4] and in test [5]. The molecule was classed as inactive in test [17], in test [6], in test [7], in [20], in test [18] and in test [19]. The call in test [8], in [9], in [10], in [11] and in [12] was inactive.
